Source: PubChem BioAssay (several laboratories)
HSF1 inh = HSF1 inhibitors in luciferase reporter cells, primary screen, cell-based, NIH3T3, luminescence. activity change, negative = inhibition, % at 7.5 µM (by protocol). 300,000 tested, 0.77% active. NIH3T3-HGL HSE-luciferase, MG132-induced, luminescence 8 h; active compounds read low;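 active = more than half of replicate wells show activity change below -50%, luminescence cut by over half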;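 note: luciferase reports HSF-1 transcriptional activity via heat shock element; 0% = median of DMSO wells and -100% = zero luminescence signal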
S1P4 antag = S1P4 receptor antagonists, primary screen, cell-based; S1P4-expressing cells, antagonist mode, reporter read-out; inhibition, % at 4.98 µM; 220,000 tested, 0.26% active; in the data active = inhibition above about 29%;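 note: 0% = wells stimulated with agonist and 100% = vehicle wells without agonist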
Target sequence (O95977 whole entry, looked up): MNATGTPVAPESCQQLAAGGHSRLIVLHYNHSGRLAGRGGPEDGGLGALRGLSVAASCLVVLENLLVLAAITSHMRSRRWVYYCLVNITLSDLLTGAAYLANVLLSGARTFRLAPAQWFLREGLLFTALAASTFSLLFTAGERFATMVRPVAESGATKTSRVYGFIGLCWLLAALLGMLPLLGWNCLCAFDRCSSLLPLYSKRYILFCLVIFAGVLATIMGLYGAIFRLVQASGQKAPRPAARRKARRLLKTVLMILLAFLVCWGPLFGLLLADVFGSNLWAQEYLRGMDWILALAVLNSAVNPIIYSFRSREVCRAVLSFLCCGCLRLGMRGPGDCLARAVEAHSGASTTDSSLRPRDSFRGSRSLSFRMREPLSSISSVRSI
HSF-1 act = HSF-1 activators, primary screen, NIH3T3-HGL cells, MG132 stress, luminescence, single point | AID 504408, 2011 | activation, % at 9 µM | 300,000 tested, 1.7% active | NIH3T3-HGL HSF-1 luciferase reporter, 8 h; 100% = twice DMSO control signal;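 active = mean replicate activation of at least 50% with a set share of replicates each reaching 50%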;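 note: 0% = median of the neutral control wells and 100% = twice that signal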
S1P4 ag = S1P4 receptor agonists, primary screen, cell-based. 220,000 tested, 0.35% active. S1P4-expressing cell line, agonist reporter assay. AID 1509, 2009. activation, % at 4.98 µM. Sphingosine 1-phosphate receptor 4 (Homo sapiens), O95977; in the data active = activation above about 11%;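 note: 0% = DMSO vehicle and 100% = reference agonist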
Hsp70 activator = Hsp70 transcriptional activators, primary screen, cell-based, HeLa, Hsp70 promoter luciferase, luminescence, 10 µM; HeLa Hsp70 promoter luciferase reporter; scaled: vehicle 0, proteasome-inhibitor control 100%; activation, % at 10 µM; 200,000 tested, 0.04% active; AID 1203, 2008;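 active = activation above the mean across all tested compounds plus 3 SD, cutoff set per campaign, cut at about 5.5% in these data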;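 note: 100% = MG132 at 30 µM as the positive control and 0% = DMSO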
S1P3 antagonist = S1P3 receptor antagonists, primary screen, cell-based; inhibition, % at 4.98 µM; Sphingosine 1-phosphate receptor 3 (Homo sapiens), Q99500; AID 485, 2006; CHO S1P3 NFAT-BLA reporter, FRET fluorescence, antagonist mode; 170,000 tested, 0.27% active;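 active = inhibition above the plate cutoff, the mean inhibition of test wells on that plate plus 3 SD, cut at about 28% in these data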;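 note: cells challenged with S1P at its EC80 of 0.8 µM; blue over green emission ratio from cleaved BLA substrate after 4 h stimulation; 0% = S1P-stimulated wells and 100% = unstimulated DMSO-only wells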
S1P4 antag cf = S1P4 receptor antagonists, human, confirmation, cell-based. AID 1524, 2009. inhibition, % at 4.98 µM. shares compounds with S1P4 antag. 520 tested, 71% active. S1P4-expressing cell line, antagonist mode, reporter read-out; in the data active = inhibition above about 30%
S1P1 antagonist = S1P1 receptor antagonists, human, counter-screen for S1P4 antagonist project, cell-based; shares compounds with S1P4 antag; cell-based S1P1 antagonist counterscreen, inhibition; inhibition, % at 4.98 µM; 520 tested, 37% active; AID 1564, 2009; in the data active = inhibition above about 40%;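 note: receptor stimulated with S1P near its EC80; 0% = agonist stimulated wells and 100% = vehicle only wells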
* marks the source's active call; other numbers are inactive results; . = not tested or not shown. Most compounds without a hit are left out; they make up all but 2.9% or so of the library.

SMILES	HSF1 inh	S1P4 antag	HSF-1 act	S1P4 ag	Hsp70 activator	S1P3 antagonist	S1P4 antag cf	S1P1 antagonist
CCOC(=O)C1(Cc2ccccc2)CCN(Cc2cn(CC(=O)OC)c3ccccc23)CC1	2	30*	7	1	0	0	5	16
COc1cccc(N=Cc2c(O)c3ccccc3oc2=O)c1	-6	.	3	.	.	.	.	.
Cc1ccc(S(=O)(=O)c2cn(C)c3cc(N4CCOCC4)c(F)cc3c2=O)cc1	3	.	-5	.	.	.	.	.
COc1ccc(C(=O)NCc2ccc(C(=O)NCC(OC)OC)cc2)cc1OC	-2	-12	-14	0	0	-13	.	.
Cc1cc(C)c([N+](=O)[O-])cc1NCC(=O)N1CCN(c2ccccc2)CC1	-1	38*	5	-1	0	7	-5	-9
CCOC(=O)COc1ccc(S(=O)(=O)N2CCN(c3ccccc3F)CC2)cc1	-13	36*	5	-4	0	-6	26	-21
CN(CC(=O)Nc1cc(Cl)cc(Cl)c1)Cc1cccs1	4	.	11	.	.	.	.	.
CCOC(=O)c1nc(NNC(C)=O)sc1C	3	-2	3	-1	0	-30	.	.
O=C(NCc1ccco1)c1ccc(C(F)(F)F)cc1	12	0	27	1	0	-19	.	.
COc1ccc2c(c1)C(=O)/C(=C/C=C/c1ccccc1)CC2	-5	1	-11	3	0	.	.	.
COc1ccc2c(c1)CCC/C2=N/OC(=O)c1ccccc1OC	3	-7	16	0	0	-7	.	.
CCN1CCN(C(=O)CSc2cc(=O)n(CC)c3ccccc23)CC1	9	-8	12	1	0	.	.	.
COc1coc(C(O)CN)cc1=O (stereo unspecified)	-7	6	17	1	0	12	.	.
Cc1cccc(CSc2cccc3cccnc23)c1	232	39*	288*	-2	0	.	96*	65*
Cc1ccccc1OCCN1C(=O)NC2(CCc3ccccc32)C1=O (stereo unspecified)	-3	36*	-14	0	1	-4	1	-11
O=c1c(Cl)c(Cl)cnn1-c1ccccc1	-96*	101*	-96	2	2	9	122*	72*
O=C(Nc1nnc(-c2ccc3c(c2)CCCC3)o1)c1ccccc1	-19	31*	-22	2	0	.	102*	96*
CC1CCCC(C)N1C(=O)CSc1nnnn1Cc1ccccc1 (stereo unspecified)	9	92*	-6	1	0	-18	2	-2
O=C(NC(=S)Nc1cnc2ccccc2c1)c1ccccc1	9	21	40	2	0	-28	.	.
CCCNC(=O)CN1CCC(c2nc3ccccc3[nH]2)CC1	-4	.	1	.	.	.	.	.
CCOC(=O)c1c(NC(=O)OC)sc(C(=O)N(C)C)c1C	3	44*	-8	2	0	.	-1	-3
COc1ccc(OC)c(NC=C2C(=O)OC3(CCCCC3)OC2=O)c1	7	32*	4	4	0	-16	-19	-3
O=c1cc(-c2ccccc2)[nH]c2ccccc12	-11	6	5	0	0	-1	.	.
Cc1ccc(NN2C(=O)C=C(c3ccccc3)C2=O)cc1	148	37*	207*	0	0	15	57*	36
Cc1nnc(N/N=C/c2c(Cl)cccc2Cl)n1N	17	30*	17	0	0	-19	7	-20
SMILES	HSF1 inh	S1P4 antag	HSF-1 act	S1P4 ag	Hsp70 activator	S1P3 antagonist	S1P4 antag cf	S1P1 antagonist
CSc1cccc(CNC(=O)C2CCC(=O)N(CCCN3CCCC3=O)C2)c1 (stereo unspecified)	1	.	9	.	.	.	.	.
O=C(NCc1ccc(F)cc1)c1ccc(Br)o1	3	-6	1	1	0	17	.	.
N#Cc1cc(Oc2cccc3cccnc23)c(-n2nnc3ccccc32)cc1C#N	183	34*	211*	7	0	.	12	-20
C=CCn1c(=N)c(C#N)cc2c(=O)n3ccccc3nc21	-1	-25	-7	0	0	.	.	.
CCN(CC)C(=O)CN(C#N)c1nc(Cl)nc(N(C)C)n1	-1	42*	6	-2	0	-16	50*	39
CC(C)Cc1cc(C(C)(C)C)ccc1OC(=S)N(C)C	3	.	6	.	.	.	.	.
CCc1nnc(N/N=C/c2c(C)[nH]c3ccccc23)n1N	.	97*	.	0	0	11	4	3
Cc1[nH]n2c(=O)cc(C(C)(C)C)nc2c1-c1ccccc1	-42	34*	-52	1	0	-7	1	12
CCC(C)[C@@H](NC(=O)OC(C)(C)C)c1nnc(S(=O)(=O)Cc2cccc(C)c2)o1 (stereo partly specified)	17	76*	25	-4	0	-9	109*	31
CCc1nnc(NC(=O)c2nc(S(=O)(=O)Cc3ccccc3)ncc2Cl)s1	-18	.	-36	.	.	.	.	.
S=C(NCCCn1ccnc1)Nc1cccc(Cl)c1	-7	-1	-1	-1	0	-5	.	.
CC(=O)N(C1=C(Cl)C(=O)c2ccccc2C1=O)C1CCCCC1	-28	52*	-31	1	.	-7	115*	61*
CCOc1cc(/C=C\[N+](=O)[O-])ccc1OCC(=O)Nc1ccccc1C	-62*	58*	-63	1	0	.	118*	84*
Cc1ncc([N+](=O)[O-])n1CC(=O)Nc1ccc(OC(F)(F)Cl)cc1	-7	.	-14	.	.	.	.	.
C=CCCC(=O)N1CCCC(Cc2cccc(Cl)c2)(C(=O)OCC)C1 (stereo unspecified)	-11	.	-17	.	.	.	.	.
Oc1c(C(c2ccccc2Cl)N2CCCC2)ccc2cccnc12 (stereo unspecified)	-6	30*	-1	-1	0	-9	112*	92*
CCN1CCN(c2ccc(NC(=O)c3ccc([N+](=O)[O-])o3)cc2Cl)CC1	-43	86*	-42	-3	0	0	75*	67*
COc1ccc2cc(C(C)=O)c(=O)oc2c1	2	-23	5	0	0	-7	.	.
Cc1[nH]c2ccccc2c1/C=N/Nc1nc2ccccc2[nH]1	337	50*	403*	1	.	23	57*	27
